High-throughput results as filed in PubChem BioAssay.
Most compounds without a hit are left out; they make up all but 1.7% or so of the library.
SSB-PriA inh: K. pneumoniae PriA-SSBct interaction inhibition | AlphaScreen SSBct-PriA binding, biotinylated peptide | inhibition, % at 33 µM | 430,000 compounds, 0.6% hits; in the data active = inhibition mostly above about 37%, no sharp cut-off; inactive = mostly below about 20%;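 also: plate controls were negative control peptide for no effect and reference peptide for full effect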
VHR inh abs: inhibitors of human VHR1 phosphatase (DUSP3); inhibition, % at 13.3 µM; 290,000 compounds, 0.52% hits; P51452; recombinant VHR phosphatase, pNPP absorbance; in the data active = inhibition above about 50%
RecA intein inh: Mtb RecA intein splicing inhibition; cell-free RecA intein splicing, fluorescence; 290,000 compounds, 0.75% hits; inhibition, % (test concentration not listed); AID 2221; in the data active = inhibition above about 30%;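 also: 0% = vehicle wells and 100% = reference inhibitor control wells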
Target sequence (P9WHJ3 whole entry, looked up): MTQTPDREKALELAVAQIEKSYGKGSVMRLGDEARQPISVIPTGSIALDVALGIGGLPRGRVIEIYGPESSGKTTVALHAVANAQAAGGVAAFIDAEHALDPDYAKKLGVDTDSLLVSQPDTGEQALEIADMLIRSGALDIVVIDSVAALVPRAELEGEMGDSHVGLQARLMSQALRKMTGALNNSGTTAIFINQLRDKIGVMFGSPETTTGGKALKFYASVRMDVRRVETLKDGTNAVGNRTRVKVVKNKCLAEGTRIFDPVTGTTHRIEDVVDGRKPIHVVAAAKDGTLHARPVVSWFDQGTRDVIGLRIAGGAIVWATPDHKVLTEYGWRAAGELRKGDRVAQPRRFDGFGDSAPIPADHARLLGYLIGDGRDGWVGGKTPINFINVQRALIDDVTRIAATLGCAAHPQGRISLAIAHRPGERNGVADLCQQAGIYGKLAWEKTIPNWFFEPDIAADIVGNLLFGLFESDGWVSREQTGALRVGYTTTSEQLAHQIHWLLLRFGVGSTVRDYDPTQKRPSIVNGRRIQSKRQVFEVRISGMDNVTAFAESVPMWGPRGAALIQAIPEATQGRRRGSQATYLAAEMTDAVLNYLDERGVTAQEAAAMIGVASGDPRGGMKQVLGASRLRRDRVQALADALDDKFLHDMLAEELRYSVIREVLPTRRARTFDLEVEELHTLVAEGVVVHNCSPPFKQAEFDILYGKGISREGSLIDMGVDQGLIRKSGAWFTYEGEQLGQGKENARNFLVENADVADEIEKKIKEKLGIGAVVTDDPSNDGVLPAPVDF
CCHF vOTU inh-1: blocks the CCHF virus ovarian tumor domain protease; AID 651958; inhibition, % at 11.5 µM; 370,000 compounds, 0.55% hits; CCHFV vOTU protease, Pep-AMC fluorescence; also: 0% = vehicle wells with enzyme and 100% = no enzyme wells
SARS 3CLpro inh: SARS-CoV 3CLpro protease inhibition; P0C6X7; recombinant SARS-CoV 3CLpro, quenched FRET peptide cleavage; inhibition, % at 6 µM; 290,000 compounds, 0.14% hits; AID 1706; in the data active = inhibition above about 12%
CCHF vOTU inh-2: CCHFV vOTU protease inhibition, confirmation | shares compounds with CCHF vOTU inh-1 | Recombinant CCHFV vOTU, Pep-AMC fluorescence | inhibition, % at 11.5 µM | 1,900 compounds, 17% hits | AID 686976
* hit, by the source's call; · = no result shown. Rule as the data show it, unless noted: active = inhibition above about 30%; inactive = the rest.

SMILES	SSB-PriA inh	VHR inh abs	RecA intein inh	CCHF vOTU inh-1	SARS 3CLpro inh	CCHF vOTU inh-2
Cc1ccc(S(=O)(=O)NN=C(c2ccccc2)c2cccs2)cc1	·	·	·	32.2*	·	-2.6
CC1=C(C(=O)N2CCOCC2)CC(CC(=O)NCCN2CCOCC2)C(=O)N1Cc1ccccc1 (stereo not drawn)	·	·	·	30.4*	·	-25.5
Cc1ccc(S(=O)(=O)Oc2ccc(F)cc2)c(C)c1C	-38.0	·	·	·	·	·
O=C1CCC/C1=C/Nc1ccc(Cl)cc1	-1.0	24.5	0.2	19.1	6.8	·
CCC(C)(C)n1nnnc1C(c1cccnc1)N1CCN(c2cccc(C(F)(F)F)c2)CC1 (stereo not drawn)	-11.9	39.1	8.9	30.5*	-6.4	2.8
Cc1cc(=O)[nH]c(-n2[nH]c(C)cc2=O)n1	-1.7	25.5	2.4	2.8	-4.7	·
O=[N+]([O-])c1ccc(Sc2ccccn2)nc1	5.3	1.1	-0.2	-6.9	-2.9	·
CCOC(=O)c1c(-c2ccccc2)[nH]c2ccc(O)cc12	-0.8	5.0	2.7	33.8*	0.8	-17.1
CCCC(=O)N(Cc1cc(=O)[nH]c2ccccc12)c1ccc(OC)cc1	-5.5	23.9	4.5	16.5	-2.5	·
O=C(COc1ccc2ccccc2c1)NNC(=O)Cc1ccccc1	-12.6	1.3	-0.7	8.7	-1.4	·
O=Cc1ccc(-c2ccccc2C(=O)O)o1	-7.8	-10.1	-1.0	12.0	-1.7	·
Cc1ccc(C)c(C2CCN(C(=O)c3ccc4c(=O)n(-c5ccccc5)c(=O)[nH]c4c3)CC2)c1	-14.0	·	·	·	·	·
Cc1ccc2cc(C(c3nnnn3CC3CCCO3)N3CCc4ccccc4C3)c(=O)[nH]c2c1 (stereo not drawn)	0.5	20.7	-4.0	83.8*	1.0	-0.4
CS(=O)(=O)c1cnc(-c2ccccc2)nc1Sc1ccc(F)cc1	-12.5	34.4	1.3	-8.9	-2.8	·
Cc1cc(/C=C(\C#N)C(=O)O)c(C)n1CCC(C)C	-1.4	33.9	1.5	29.7*	-0.4	4.2
Nc1ccc(Nc2ccncc2)cc1	·	·	·	2.0	·	·
Cc1ccc(S(=O)(=O)/N=C2\C=C(NS(=O)(=O)c3ccccc3)C(=O)c3ccccc32)c(C)c1	·	·	·	11.3	·	·
CCc1nn(CC(=O)NCCCN(CC)Cc2ccccc2)c(=O)c2cc3sccc3n12	6.5	24.9	1.6	34.9*	-3.1	-10.4
Nc1nc(Sc2ccc([N+](=O)[O-])cc2[N+](=O)[O-])n[nH]1	3.1	10.0	-0.6	19.5	1.7	·
COc1ccc(S(=O)(=O)Nc2ccc(-c3csc4nc(C)cc(=O)n34)cc2)cc1F	-6.0	·	·	·	·	·
CNc1nn(CC(=O)Nc2cc(C)c(Cl)cc2OC)c(N)c1-c1nc(-c2ccccc2C)no1	-1.0	·	·	·	·	·
CC(C)C(=O)Nc1ccc2c(c1)CN(C(=O)c1ccco1)CC2	-14.0	·	·	·	·	·
COc1ccccc1C1CCN(C(=O)c2ccccc2)CC1	-11.6	14.1	2.4	8.9	3.3	·
CCc1nnc(N/N=C/c2cc(C)c(C)cc2C)n1N	·	-3.2	-5.5	74.5*	-3.0	-21.5
O=C1Nc2ccccc2C12OCCS2 (stereo not drawn)	·	4.4	0.2	·	·	·
SMILES	SSB-PriA inh	VHR inh abs	RecA intein inh	CCHF vOTU inh-1	SARS 3CLpro inh	CCHF vOTU inh-2
O=[N+]([O-])c1ncccc1Br	-6.0	·	·	·	·	·
Oc1cc(NCCN2CCOCC2)cc2cccnc12	-0.5	·	·	99.2*	·	45.8*
O=C(c1ccccc1)c1coc2c1C(=O)c1ccccc1C2=O	-2.5	4.5	16.6	33.5*	3.9	58.7*
O=[N+]([O-])c1ccc(COc2cccc(CNc3ccc(F)cc3)c2)cc1	-7.3	14.7	11.1	-8.3	4.0	·
CCC(=NCC1CCCO1)c1c(O)n(Cc2ccccc2)c(=O)[nH]c1=O (stereo not drawn)	-3.2	19.7	-2.4	33.2*	0.8	-5.2
CN(C)c1ccc(C=c2c3cc([N+](=O)[O-])ccc3n3c2cc(-c2ccccc2)[n+]3C)cc1	5.9	·	·	39.6*	·	11.3
CCC(NC(=O)c1nnn(Cc2ccccc2)c1-c1ccncc1)c1cccs1 (stereo not drawn)	-11.0	·	·	·	·	·
O=C(Cn1cc(COC(=O)c2c3ccccc3cc3ccccc23)nn1)c1ccc(O)cc1	·	·	·	34.1*	·	-22.9
CCCNC(=S)NNC(=O)c1cc(-c2cccnc2)nc2ccccc12	-11.5	12.9	4.3	9.8	3.0	·
CC(=O)c1ccccc1Oc1cc(NN2CCCCC2)c([N+](=O)[O-])cc1[N+](=O)[O-]	19.7	16.6	5.2	5.5	5.0	·
CC(C)N1CCc2nc(NC(=O)c3ccc(S(=O)(=O)N4CCCc5ccccc54)cc3)sc2C1	2.0	·	·	·	·	·
Cc1ccc(N/C=C2/Sc3ccccc3NC2=O)cc1	7.8	1.6	-4.1	30.6*	9.3	-8.8
